Laboratory results as given in PubChem BioAssay.
Where “and” joins values, the source holds several entries; their conditions need not be identical. Equal values may be shown once. Calls of active or inactive are those of the source.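 Rule for the calls, unless noted: active = compounds whose cell count with miR-34 switched on is under 0.7 times the count with it off; inactive = the rest.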

Columns and labels:
[1] = test system: Aerobactin synthetase IucA (Klebsiella pneumoniae); experiment: IucA aerobactin synthetase inhibitors, biochemical, Tocris library, absorbance (AID 1345561; call rule not given here;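 note: 100% = enzyme without compound and 0% = no enzyme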); details: purified IucA enzyme assay, absorbance (OD) read-out; stronger effect = lower value;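 tested at 8 µM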
[2] = sensitizers of A549 cells to miR-34 induction, primary screen, imaging, A549 dox-inducible miR-34, nuclei and caspase counts (AID 1347080); details: A549 miR-34 inducible, Hoechst nuclei count, 48 h
[3] = survival rescue of mitochondrial mutant cells in low glucose, primary screen, MELAS cybrids, Rieske KO mouse fibroblasts, CellTiter-Glo (AID 1508586;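 active = mean z-score across replicates of 1.96 or higher in either the MELAS or the Rieske mutant cell line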;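 note: z relative to plate mean and SD of compound and empty wells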)
[4] = viability rescue of complex I mutant cybrids, primary screen, cell-based, galactose medium, ATP luminescence (AID 1645843;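 active = z-score of at least 1.8 in each of two replicates, scored against plate mean and spread of sample wells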;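 note: positive z means more ATP and so rescue of galactose-driven cybrid death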); details: complex I mutant cybrid cells, 72 h, stronger effect = higher value
[5] = phospholipid biosynthesis inhibitors in animal cells, primary screen, cell-based, LOPAC library, screen 4 (AID 1347384; call rule not given here); details: phospholipid biosynthesis inhibition screen, at 10 µM
[6] = modifiers of HSF1 nuclear foci, imaging, Selleck Cancer Library (AID 1347162; in the data active = plate-normalised HSF1 focus index below about 0.46); details: human cells, at 10 µM; SSMD: measured here: HSF1 foci SSMD mean; cell count: measured here: cell number; plate-normalised HSF1 focus index: stronger effect = lower value
[7] = stronger effect = lower value, cell number ratio, induced over uninduced
[8] = measured here: relative caspase fold change +Dox/-Dox
[9] = measured here: total cells with miR-34 induction, stronger effect = lower value
[10] = measured here: total cells without miR-34 induction

SMILES | remaining activity [1] | fold change [2, 7] | fold change [2, 8] | cell count [2, 9] | cell count [2, 10] | z-score ([3]; MELAS cybrid survival, CellTiter-Glo 48 h, stronger effect = higher value) | z-score ([3]; Rieske KO mouse fibroblast survival, CellTiter-Glo 72 h) | z-score [4] | outcome [5] | SSMD [6] | cell count [6] | plate-normalised HSF1 focus index [6]
CNC(CC(=O)O)C(=O)O (stereo not given) | 97.3% (inactive) | 0.825 (inactive) and 1.05 (inactive) | 1.55 and 0.67 | 8200 and 8440 | 9940 and 8040 | -0.165 (inactive) | -0.287 | 0.29 (inactive) |  |  |  | 
Cc1cc(C)c(S(=O)(=O)Nc2cccc(C(F)(F)F)c2)c(C)c1 | 107% (inactive) | 0.995 (inactive) | 0.922 | 5690 | 5720 |  |  | -0.605 (inactive) |  |  |  | 
NS(=O)(=O)c1cccc2c1c([N+](=O)[O-])cc1[nH]c(=O)c(=O)[nH]c12 | 96.2% (inactive) | 0.919 (inactive) | 0.625 | 8900 | 9680 |  |  | -0.025 (inactive) | inactive |  |  | 
Cc1nn(-c2ccccc2)c(C)c1/C=N/N1CCN(Cc2ccccc2)CC1 | 122% (inactive) | 1.03 (inactive) | 0.466 | 8730 | 8510 |  |  | -0.095 (inactive) |  | 3.26 | 6930 | 1.18 (inactive)
Nc1c(S(=O)(=O)O)cc(Nc2cccc3ccccc23)c2c1C(=O)c1ccccc1C2=O | 109% (inactive) | 0.981 (inactive) | 1.43 | 9410 | 9590 |  |  | 3.16 (active) |  |  |  | 
NC(C(=O)O)c1cc(O)cc(O)c1 (stereo not given) | 101% (inactive) | 0.987 (inactive) | 0.844 | 9310 | 9430 |  |  | -0.435 (inactive) |  |  |  | 
Cc1c(C2CCN(CCc3ccccc3)CC2)noc1-c1ccc(Cl)cc1 | 92.3% (inactive) | 0.891 (inactive) | 0.892 | 6770 | 7590 |  |  | -0.21 (inactive) |  |  |  | 
c1ncc(CC2CCNCC2)[nH]1 | 101% (inactive) | 0.95 (inactive) | 0.717 | 8900 | 9370 |  |  | 0.095 (inactive) |  |  |  | 
N[C@H]1CCN(O)C1=O | 122% (inactive) | 1.02 (inactive) | 0.709 | 8480 | 8300 |  |  | -0.005 (inactive) |  |  |  | 
CC(C)SC(=N)N | 92% (inactive) | 0.945 (inactive) and 0.931 (inactive) | 0.992 and 1.03 | 5980 and 8810 | 6320 and 9460 |  |  | 0.865 (inactive) |  |  |  | 
CCCCCCCC/C=C\CCCCCCCC(=O)N[C@@H](CO)Cc1ccc(O)cc1 | 129% (inactive) | 0.903 (inactive) and 0.933 (inactive) | 1.11 and 0.626 | 5590 and 5540 | 6200 and 5940 |  |  | -0.83 (inactive) |  |  |  | 
CCOC(=O)C1CSC(Cc2ccc(OCc3ccc([N+](=O)[O-])cc3)cc2)N1 (stereo not given) | 95.4% (inactive) | 0.923 (inactive) | 1.54 | 8250 | 8940 |  |  | -0.58 (inactive) |  |  |  | 
FC(F)(F)c1cccc(-c2noc(-c3cc(-c4ccccc4)c(C(F)(F)F)s3)n2)c1 | 101% (inactive) | 0.966 (inactive) and 0.884 (inactive) | 1.01 and 0.898 | 5830 and 8210 | 6040 and 9290 |  |  | 0.175 (inactive) |  |  |  | 
O=[N+]([O-])c1ccccc1S(=O)(=O)NCC1CCC(CNCC2CCc3ccccc3C2)CC1 (stereo not given) | 97.1% (inactive) | 0.747 (inactive) | 1.77 | 2050 | 2740 |  |  | -0.675 (inactive) |  |  |  | 
O=c1oc(-c2ccc(C(F)(F)F)cc2)nn1Cc1cc(Cl)ccc1O | 93.9% (inactive) | 1.02 (inactive) | 1.81 | 6380 | 6280 |  |  | -0.655 (inactive) |  |  |  | 
CCCc1c(OCCCOc2ccc(OCC(=O)O)cc2)ccc(CC=O)c1O | 117% (inactive) | 0.911 (inactive) | 0.927 | 9560 | 10500 |  |  | 1.5 (inactive) |  |  |  | 
Nc1nc(Nc2ccccc2)nc2c1ncn2[C@@H]1O[C@H](CO)[C@@H](O)[C@H]1O | 107% (inactive) | 0.978 (inactive) | 0.752 | 9880 | 10100 |  |  | -0.09 (inactive) |  |  |  | 
COc1ccc(-c2nc(C(=O)N3CCN(C)CC3)sc2-c2ccc(OC)cc2)cc1 | 116% (inactive) | 0.946 (inactive) and 0.989 (inactive) | 2.48 and 0.892 | 5370 and 9040 | 5680 and 9140 |  |  | -0.66 (inactive) |  |  |  | 
N[C@@H](Cn1ccc(=O)n(Cc2ccccc2C(=O)O)c1=O)C(=O)O | 102% (inactive) | 0.972 (inactive) | 1.26 | 8660 | 8900 |  |  | 0.025 (inactive) |  |  |  | 
CCS(=O)(=O)N(C)[C@H]1c2cc(C#N)ccc2OC(C)(C)[C@@H]1O | 111% (inactive) | 0.889 (inactive) | 1.89 | 8640 | 9720 |  |  | 0.545 (inactive) |  |  |  | 
O=C(c1ccc(F)cc1)C1CCN(CCCCc2ccccc2)CC1 | 113% (inactive) | 0.877 (inactive) | 1.29 | 8620 | 9830 |  |  | -0.88 (inactive) |  |  |  | 
OC[C@H]1NC[C@@H](O)[C@@H](O)[C@@H]1O | 123% (inactive) | 0.958 (inactive) and 0.973 (inactive) | 0.787 and 0.709 | 4950 and 9630 | 5160 and 9890 |  |  | -0.17 (inactive) |  |  |  | 
COc1ccc(NC(=O)c2cc(OCCCN(C)C)nn2Cc2ccccc2)cc1 | 99.8% (inactive) | 0.937 (inactive) | 1.3 | 8250 | 8810 |  |  | -0.3 (inactive) |  |  |  | 
OC[C@H]1O[C@@H](n2cnc3c(NC4CCCC4)ncnc32)[C@H](O)[C@@H]1O | 123% (inactive) | 0.882 (inactive) | 0.89 | 9040 | 10200 |  |  | 0.51 (inactive) |  |  |  | 
